# Assay results from ChEMBL document CHEMBL1157539, “Thousands of chemical starting points for antimalarial lead identification” (Nature, 2010).
# Tests used:
# Type in all cases: functional
# Plasmodium falciparum [1] = experiment: GSK_TCMDC: Inhibition of Plasmodium falciparum 3D7 in whole red blood cells, using parasite LDH activity as an index of growth. Test compounds present at 2uM
# Plasmodium falciparum [2] = experiment: GSK_TCMDC: Inhibition of Plasmodium falciparum Dd2 in whole red blood cells, using parasite LDH activity as an index of growth. Test compounds present at 2uM
# HepG2 = experiment: GSK_TCMDC: Percent inhibition of human HepG2 cell line. Test compounds present at 10uM.
compound,measurement,setting,value
Cc1cc(OCc2ccccc2)c(OCc2ccccc2)cc1C(O)CN(C)Cc1ccccc1.Cl (stereo not drawn),Inhibition,Plasmodium falciparum [1],96%
same,Inhibition,Plasmodium falciparum [2],87%
same,Inhibition,HepG2,14%
COc1ccc(Nc2nccc(N3CCC(NC(=O)C(C)c4ccc(Cl)cc4)CC3)n2)cc1 (stereo not drawn),Inhibition,Plasmodium falciparum [1],94%
same,Inhibition,Plasmodium falciparum [2],52%
same,Inhibition,HepG2,18%
Cc1cc(Cl)c(S(=O)(=O)NC(C)(C)C)cc1OCC(=O)NC1CCCCC1,Inhibition,Plasmodium falciparum [1],93%
same,Inhibition,Plasmodium falciparum [2],53%
same,Inhibition,HepG2,10%
CN(C)CC(=O)NCC(NCCCNc1cc(=O)c2ccccc2[nH]1)c1cc(Br)cc(Br)c1 (stereo not drawn),Inhibition,Plasmodium falciparum [1],98%
same,Inhibition,Plasmodium falciparum [2],2%
same,Inhibition,HepG2,6%
O=c1cc(NCCC(CNCc2ccc(Br)o2)NCc2cc(Br)cc(Br)c2)[nH]c2ccccc12 (stereo not drawn),Inhibition,Plasmodium falciparum [1],98%
same,Inhibition,Plasmodium falciparum [2],90%
same,Inhibition,HepG2,2%
CCn1c(C(C)C)cc2c3c(N)nc(N)nc3ccc21,Inhibition,Plasmodium falciparum [1],92%
same,Inhibition,Plasmodium falciparum [2],0%
same,Inhibition,HepG2,67%
CCCCCCOc1ccc(/C(N)=N\Cc2ccccc2)c2c1CCCC2.Cl,Inhibition,Plasmodium falciparum [1],96%
same,Inhibition,Plasmodium falciparum [2],35%
same,Inhibition,HepG2,62%
CCCCNCc1ccc(-c2nc(CN(CCCn3ccnc3)C(=O)Nc3ccc(CC)cc3)cs2)cc1.O=C(O)C(F)(F)F,Inhibition,Plasmodium falciparum [1],100%
same,Inhibition,Plasmodium falciparum [2],56%
same,Inhibition,HepG2,21%
Cc1c(S(=O)(=O)Nc2cccc(CCN3CCCCC3CCN3CCCC3)c2)sc2ccc(Cl)cc12 (stereo not drawn),Inhibition,Plasmodium falciparum [1],93%
same,Inhibition,Plasmodium falciparum [2],10%
same,Inhibition,HepG2,22%
COc1ccc(Nc2nc(NC3CCN(C)CC3)cc(-c3ccc(OC)cc3)n2)cc1,Inhibition,Plasmodium falciparum [1],100%
same,Inhibition,Plasmodium falciparum [2],51%
same,Inhibition,HepG2,62%
Cc1ccc(NC(=O)N2CCCN(CCCCCNC(=O)/C=C/c3ccc(Cl)c(Cl)c3)CC2)cc1,Inhibition,Plasmodium falciparum [1],99%
same,Inhibition,Plasmodium falciparum [2],2%
same,Inhibition,HepG2,12%
